# Measured values published in PubChem BioAssay AID687014 (The Scripps Research Institute Molecular Screening Center, 2013).
# The whole screen tested about 370,000 compounds, of which about 6,800 (1.8%) were called active. The sample holds actives, similar compounds and a random draw of the others, so the mix is not that of the screen. Unmarked numbers belong to inactive results.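 Rule for the calls: active = activation above a cutoff set at the mean of all screened compounds plus 3 SD (cut at about 10% in these data); inactive = the rest.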
# Tested on: Nuclear hormone receptor DAF-12 (Heterodera glycines), GAL4 fusion
# Assay: H. glycines DAF-12 receptor agonists, primary screen, cell-based, luminescence, HEK293, GAL4 fusion, UAS-luciferase (AID 687014);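 note: 0% = DMSO wells and 100% = sodium butyrate wells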
# Conditions: HEK293 GAL4-hgDAF12 UAS-luciferase reporter, agonist luminescence; at 6.8 µM; stronger effect = higher value; normalized to butyrate control
row,SMILES,activation
1,CN(CCNC(=O)c1cc2c(-c3ccccc3F)nn(C)c2s1)C1CCCCC1,4.97%
2,Brc1ccc(-c2noc(-c3ccccc3)n2)o1,15.9% (active)
3,CN(C(=O)CSc1nnc(Nc2ccccc2)s1)C1CCS(=O)(=O)C1 (configuration not stated),1.71%
4,CCCCCCCCN1C(=O)[C@@H](CC(=O)NCc2ccccc2)C[C@@]2(C(=O)OC)C1=C[C@H](C(C)(C)C)O[C@@H]2C,-1.53%
5,CCSc1nsc(NC(=O)Nc2cccc(C(C)=O)c2)n1,8.65%
6,CC(=O)N1Cc2ccccc2CC1C(=O)O (configuration not stated),2.94%
7,CC(C)Nc1nnc(SCC(=O)c2c[nH]c3ccccc23)s1,-0.17%
8,CC(C)(C)C1CCC(=NNC(=O)c2cc(-c3ccccc3)n[nH]2)CC1 (configuration not stated),6.27%
9,CCCNC(=O)C1CC(=O)N(c2ccc(OCc3ccccc3)cc2)C1 (configuration not stated),11% (active)
10,COc1cc(OC)cc(-c2nc(=S)n3ccsc3n2)c1,2.26%
11,CC(C)C(C)NC(=O)COc1ncnc2ccccc12 (configuration not stated),1.57%
12,COC(=O)C1=C(C)N(Cc2ccccc2C(F)(F)F)C(=NCc2ccc(OC)cc2)NC1c1cccc(C(F)(F)F)c1 (configuration not stated),-1.71%
13,COc1ccc(C(=O)NCC[N+](C)(C)C)cc1,-0.85%
14,CCC(=O)Nc1ccc2nn(-c3ccc(F)cc3)nc2c1,12.1% (active)
15,O=C(COC(=O)c1cc(=O)[nH]c2ccccc12)NCc1cccc(Cl)c1,0.1%
16,Cc1csc(SCC(=O)Nc2sccc2C#N)n1,17.8% (active)
17,O=C(NC(=S)Nc1ccccc1C(=O)O)c1ccc(-c2ccc(Br)cc2)o1,-2.39%
18,CC(C)[C@@H](C)/C=C/[C@@H](C)[C@H]1CC[C@@H]2[C@]1(C)CCC1[C@]23C=C[C@]2(C[C@@H](O)CC[C@]12C)N(c1ccc([N+](=O)[O-])cn1)O3 (some centres not stated),0.26%
19,COc1cccc(NC(=O)N(C)C[C@@H]2OCc3cn(nn3)CCCC(=O)N([C@@H](C)CO)C[C@H]2C)c1,-1.94%
20,Cc1ccc(S(=O)(=O)NCc2cn3ccsc3n2)c(C)c1,-0.36%
21,O=C(Nc1ccc(F)cc1)c1cc2c(s1)CCCC2,10.8% (active)
22,Cc1nc(N2CCCCC2)sc1C=O,1.15%
23,Clc1cccc(Cc2c(-c3cccc(Cl)c3)nc3ccc(Cl)cn23)c1,6.04%

row,SMILES,activation
1,COc1ccc(Nc2cc(=O)n(-c3ccccc3)c3c2c(=O)n(C)c(=O)n3C)cc1,-1.79%
2,c1ccc2c(c1)nnn2-c1ccncc1,0.89%
3,COCCCNC(=O)C[C@H]1C[C@@]2(C(=O)OC)C(=C[C@H](C(C)(C)C)O[C@@H]2C)N(Cc2ccc3c(c2)OCO3)C1=O,1.15%
4,COc1ccc(S(=O)(=O)N[C@@H]2C=C[C@@H](CC(=O)N3CCc4ccccc4C3)O[C@@H]2CO)cc1,-1.55%
5,CCOC(=O)C1CCCN(C(=O)c2cc(-c3cccs3)oc2C)CC1 (configuration not stated),-2.05%
6,CC(C)CNc1cccc2c1S(=O)(=O)N(Cc1cn(Cc3ccc(Cl)cc3)nn1)Cc1ccccc1O2,1.68%
7,Cc1ccc(-n2c(COc3ccccc3)nnc2SCC(=O)Nc2ccc3c(c2)OCCO3)cc1,-0.21%
8,Cc1noc(C)c1CCC(=O)N1CCCC(CO)(Cc2ccccc2)C1 (configuration not stated),9.68%
9,N#CC(=C1SC=CS1)c1nc(-c2ccccc2)cs1,8.13%
10,O=C(NCC1COc2ccccc2O1)c1ccc(NC(=O)c2cc(F)ccc2F)cc1 (configuration not stated),-2.39%
11,Cc1ccccc1CN1CCCCC(NC(=O)Nc2ccccc2F)C1=O (configuration not stated),-3.67%
12,O=C(NCCCN1CCN(c2ccccc2F)CC1)C1CCC(=O)N1C1CCCCC1 (configuration not stated),0.6%
13,COc1ccc(CSc2nnc(SCC(=O)Nc3ccccc3C(F)(F)F)s2)cc1,-0.44%
14,N#Cc1cccc(C(=O)NCC2CCN(C(=O)C(=O)c3cc4ccccc4o3)CC2)c1,-0.57%
15,Cc1ccc(NC(=O)c2ccc(Cl)nc2)cc1S(=O)(=O)N1CCOCC1,3.09%
16,O=C(CSC1CC(=O)N(CCc2ccccc2)C1=O)Nc1ccc(Cl)cc1 (configuration not stated),3.22%
17,Cc1cccc(/C(N)=N/OC(=O)c2ccccc2Cl)c1,22.6% (active)
18,N#Cc1ccccc1OC[C@@H](O)CN1CCC(C(O)(c2ccccc2)c2ccccc2)CC1,-4.54%
19,CSc1ccc(/C=N/NC(=O)c2cccc(Cl)c2)cc1,15.8% (active)
20,Cc1ccc(NNC(=O)C2CCC2)cc1C,1.26%
21,O=C1CN(C(=O)c2ccccc2F)C(c2ccc(F)cc2)c2cc(F)ccc2N1 (configuration not stated),-3.72%
22,CC1CCN(C(=O)c2ccc3c(=O)n4c(nc3c2)CCCCC4)CC1,1.69%
23,CCCC(=O)NC(=S)Nc1ccc(CN2CCOCC2)cc1,0%

row,SMILES,activation
1,Cn1c(SCC(=O)c2cccs2)nnc1-c1ccco1,1.52%
2,CCOC(=O)C1CCN(C(=O)COC(=O)C2CCN(S(=O)(=O)c3ccc4c(c3)OCCO4)CC2)CC1,1.65%
3,Cc1ccc(NC(=O)Nc2cc(C)nn2-c2ccccc2)cc1,0.6%
4,O=C1CC[C@@]23CCCN2C(=O)CCC[C@H]3[C@H]1Cc1ccccc1,-4.37%
5,COc1cccc(CNC(=O)Cn2c(=O)oc3cc(S(=O)(=O)N4CCCCC4)ccc32)c1,-2.85%
6,CC(C)(C)C(=O)Nc1ccc(-c2cn3cccnc3n2)cc1,8.9%
7,CCOC(=O)c1c(NC(=S)Nc2ccccc2)sc2c1CCN(C)C2,-0.1%
8,O=C(Nc1ccccc1Cl)c1ccc2nsnc2c1,12.6% (active)
9,Cc1nn(C(=O)c2ccoc2C)c(N)c1-c1ccccc1,12.5% (active)
10,CCC(=O)Nc1ccc2c(c1)C(=O)N(C)[C@H]1CC[C@H](CC(=O)NCCOC)O[C@@H]1CO2,-3.11%
11,Clc1ccc(-c2cc(-c3ccccn3)on2)c(Cl)c1,11.2% (active)
12,COC(=O)C(C(=O)OC)c1ccccc1NS(=O)(=O)c1cccc2ccccc12,-2.1%
13,Cc1cc2nc(SCCN3CCOCC3)[nH]c2cc1C,11.8% (active)
14,Cc1ccc(Oc2nc3ccccc3n3c(C)nnc23)cc1,1.53%
15,CN1C[C@]2(C=C3CCCCC3n3c(=O)n(-c4ccccc4)c(=O)n32)N=C1NC(=O)c1ccccc1 (some centres not stated),2.4%
16,O=c1c2ccccc2nc2n1C(CSc1ccc(Cl)cc1)CN2 (configuration not stated),-1.24%
17,COc1ccc(/C=C/C(=O)OCC(=O)Nc2cccc(Oc3ccccc3)c2)c(OC)c1,2.49%
18,O=C(Oc1cccc(NC2=NS(=O)(=O)c3ccccc32)c1)c1ccncc1,-1.92%
19,CS(=O)(=O)Nc1ccc(C(=O)N2CCCC2)cc1,-0.04%
20,CCOC(=O)[C@]12CCCC3=C1N(CCC3)C(=O)[C@@H](CC(=O)NCC13CC4CC(CC(C4)C1)C3)C2,0.11%
21,COc1cc(/C=N/Nc2nc3ccccc3s2)ccc1O,15% (active)
22,O=C1c2ccccc2C(c2nc3ccccc3[nH]2)N1c1ccccc1 (configuration not stated),5.38%
23,O=C(O)c1ccccc1CSc1nc2ccccc2s1,10.6% (active)

row,SMILES,activation
1,CCOC(=O)N1CCN(C(=O)C[C@H]2C[C@@]3(C(=O)OC)C(=C[C@H](C(C)(C)C)O[C@@H]3C)N(Cc3ccc(Cl)cc3Cl)C2=O)CC1,0%
2,CC(NS(=O)(=O)c1ccc(Cl)cc1)C(=O)Nc1ccc2c(c1)OCCO2 (configuration not stated),1.96%
3,O=C(CSC(=S)N1CCCCC1)c1c(F)cccc1F,16.9% (active)
4,CN(CC(=O)Nc1c(Cl)cccc1Cl)C(=O)CC1OC(=O)c2ccccc21 (configuration not stated),-1.08%
5,O=C(NCCS(=O)(=O)c1ccc(Br)cc1)c1ccccc1Cl,2.39%
6,CN(C)Cc1cn(-c2ccc(-c3noc4c3C(=O)N(CC(=O)N3CCOCC3)CC4)cc2)nn1,-1.17%
7,Cc1cnc(C(=O)N2CCCC(C(=O)c3ccc(C(F)(F)F)cc3)C2)cn1 (configuration not stated),19.4% (active)
8,CCOC(=O)[C@]12CCCC=C1N(Cc1ccc(OC)cc1)C(=O)[C@@H]2CC(=O)NCc1cccs1,-4.41%
9,COc1cccc(N(C(=O)C2COc3ccccc3O2)C(C(=O)NC2CCCCC2)c2ccc(O)cc2)c1 (configuration not stated),0.49%
10,Cc1ccc(-n2c(C)cc(C(=O)CSc3nnc4ccccn34)c2C)cc1,11.6% (active)
11,O=C(Cc1ccccc1)Nc1ccc(C(=O)Nc2ccccc2C(=O)O)cc1,0.23%
12,O=C(Nc1ccccc1C(=O)NCCCn1ccnc1)c1ccc(Cl)cc1Cl,-1.62%
13,O=C(CP(=O)(c1ccccc1)c1ccccc1)N1CCOCC1,1.84%
14,O=C(COCc1cc(-c2ccc3c(c2)OCO3)on1)N1CCN(c2cccc(Cl)c2)CC1,1.17%
15,C=CCN=C1NC(c2ccccc2)C(C(=O)OC)=C(C)N1Cc1ccc(C(F)(F)F)cc1 (configuration not stated),0.51%
16,Cc1ccc(C(=O)Nc2ccc3c(c2)OCCO3)cc1S(=O)(=O)N1CCOCC1,11% (active)
17,COc1ccc(C(=O)Nc2ccc(F)cc2F)cc1,10.5% (active)
18,CNc1cncc(-c2ccc(NS(C)(=O)=O)cc2)n1,20.8% (active)
19,CCOC(=O)C1CSCCS(=O)(=O)N1Cc1ccc(Cl)cc1 (configuration not stated),-2.53%
20,Cc1ccccc1CN1CCCCC(NC(=O)c2cccc(C#N)c2)C1=O (configuration not stated),-2.73%
21,O=c1c2cc([N+](=O)[O-])ccc2nc2n1CCC2,-2.97%
22,C=CCOc1c2ccc(C(=O)N(CC)c3ccc(OC)cc3)cc2nn1C,-1.06%
23,N/C(=N\OC(=O)Cc1ccc([N+](=O)[O-])cc1)c1ccccn1,5.64%
